Hits are enriched below; roughly 2.4% of the tested compounds scored in any of these assays.
Cruzain inh Det: inhibitors of Trypanosoma cruzi cruzain with detergent; P25779; purified cruzain, Z-FR-AMC fluorescence, 0.01% Triton; Potency, µM, for the others: max response, negative = inhibition, most hits filed as inhibitors; 0.43% of 200,000 active; AID 1478;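 note: plate controls were neutral wells for no effect and buffer without enzyme for full effect; nearly all actives have a fitted effect of over 40% in size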
Target sequence (P25779 123-467 limits assumed): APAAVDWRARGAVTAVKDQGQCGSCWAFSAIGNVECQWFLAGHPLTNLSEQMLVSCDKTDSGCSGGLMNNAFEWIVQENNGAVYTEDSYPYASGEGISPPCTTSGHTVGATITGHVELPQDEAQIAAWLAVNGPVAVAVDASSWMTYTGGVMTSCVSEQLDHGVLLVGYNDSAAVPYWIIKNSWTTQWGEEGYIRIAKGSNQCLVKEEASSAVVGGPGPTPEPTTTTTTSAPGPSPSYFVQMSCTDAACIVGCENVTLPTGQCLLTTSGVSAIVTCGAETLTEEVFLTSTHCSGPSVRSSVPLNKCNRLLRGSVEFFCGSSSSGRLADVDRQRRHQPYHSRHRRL
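Purified cruzain (1.5 nM final) was preincubated with compounds for 15 min at room temperature in 100 mM sodium acetate pH 5.5, 5 mM DTT, 0.01% Triton X-100. Reaction started with 2 uM Z-FR-AMC; AMC fluorescence change over 60 s gave activity.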
Cruzain noTriton: cruzain (T. cruzi) inhibition without detergent | purified cruzain, Z-FR-AMC fluorescence, no detergent | Potency, µM, for the others: max response, negative = inhibition, actives largely listed as inhibitors | 2.3% of 200,000 active | AID 1476;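 note: plate controls were enzyme without inhibitor for no effect and buffer without enzyme for full effect; nearly all actives have a fitted effect of over 40% in size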
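Detergent-free condition (0.00005% Triton X-100) in acetate buffer pH 5.5 with DTT. 1.5 nM enzyme and compound were pre-mixed 15 min, then 2 uM Z-FR-AMC substrate added; reaction progress from fluorescence change between first and third reads (60 s).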
An asterisk follows results filed as active; u = inconclusive. Calls come from the whole dose curve; as a rule, active = well fitted curve in the direction sought with a large enough effect; inconclusive = small, poorly fitted or top-dose-only effect, or another doubt; inactive = no such curve, though single readings can be large; an effect the other way counts as inactive or inconclusive. Potency is the fitted concentration of half-maximal effect.

SMILES | Cruzain inh Det | Cruzain noTriton
CCc1nnc(NS(=O)(=O)c2ccc(NC(=S)NC(=O)c3ccc(Br)cc3)cc2)s1 | u | 7%
CSc1ccc(C2C(C#N)=C(N)N(c3ccccc3)C3=C2C(=O)CCC3)cc1 (configuration not stated) | -9% | 16µM*
Nn1cnc2sc3c(c2c1=O)CCC3 | 0% | 1%
Cc1cccc(C)c1Nc1nnc(SCC(=O)Nc2cc(S(=O)(=O)N3CCCCC3)ccc2Cl)s1 | -3% | 13µM*
Cc1ccc(C(=O)Nc2ccc(C(=O)/C=C/c3cccs3)cc2)cc1 | 9% | 25µM*
Cc1ccc2c(CN3CCN(S(=O)(=O)/C=C/c4ccccc4)CC3)cc(=O)oc2c1 | -2% | 25µM*
Nc1ccc(-c2nc3ccccc3[nH]2)cc1 | -3% | -30%
COc1ccc(CNC(=O)C2CCN(S(=O)(=O)c3ccc4c(c3)CCCN4C(C)=O)CC2)cc1 | -1% | 10%
Cc1ccc(C)c(N2CCN(CCCNC(=O)c3cnn(-c4ccc(F)cc4)c3C3CCN(C(=O)OC(C)(C)C)CC3)CC2)c1 | -4% | -7%
CCOc1ccccc1NC(=O)CSC1=C(C#N)C(c2ccco2)C(C(=O)Nc2nc3ccccc3s2)=C(C)N1 (configuration not stated) | -9% | 7.9µM*
CCc1ccccc1NC(=O)C1CCN(S(=O)(=O)c2cn(C)cn2)CC1 | 1% | -4%
Cc1cccc(/C=C\c2nc3ccccc3c(=O)[nH]2)c1 | 27% | u
CC(C)CC(=O)Nc1cccc2c1C(=O)N(c1ccccc1)C2=O | -7% | -18%
COc1ccc(-n2c(=O)c(-c3ccccc3)nc3cnc(N4CCOCC4)nc32)cc1 | -1% | -2%
CCc1ccc(CNC(=O)c2c3c(nc4ccccc24)C(=O)N(C2CCCCC2)C3)cc1 | -9% | u
CCSc1nnc(NC(=O)c2ccccc2)s1 | -2% | 5%
O=C(Cn1nc(-c2ccccc2)nc(Cc2ccccc2)c1=O)Nc1ccccc1 | 0% | -9%
O=C(Cc1sc(-c2ccccc2Cl)nc1-c1ccccc1)Nc1ccccc1 | 7% | 13µM*
COc1cccc(C2CC(=O)Nc3c2c(=O)[nH]c2nc4ccccc4n32)c1 (configuration not stated) | -1% | -4%
Cc1ccc2oc3c(c(=O)c2c1)C(c1cccc(Br)c1)N(Cc1ccco1)C3=O (configuration not stated) | 7% | 25µM*
CC1(C)Cc2c(C#N)c(N3CCCC3)nc(-c3ccco3)c2CO1 | -4% | u
Cc1cc(NCCCO)n2c(nc3ccccc32)c1C#N | -15% | 32µM*
CSc1ccc(CNC(=O)c2sc3ncnc(N(C)C4CCCCC4)c3c2C)cc1 | -3% | -6%
Cc1nc(NC2CCCCC2)c2nc(-c3ccccc3)n(CCCN3CCOCC3)c2n1 | -15% | -4%
Cc1sc(NC(=O)CN2CCOCC2)nc1-c1ccc2c(c1)CCN2S(=O)(=O)c1ccccc1 | -4% | u
SMILES | Cruzain inh Det | Cruzain noTriton
CC(C)[C@@H](CC(=O)N[C@@H]1CCCC[C@H]1C(=O)N[C@H](CC(=O)N[C@@H](CCC(=O)O)CC(=O)O)Cc1c[nH]c2ccccc12)NC(=O)C[C@H](CO)NC(=O)[C@@H]1CCCC[C@H]1N | 2% | -3%
O=C(NCCc1ccccc1)C1CCN(S(=O)(=O)c2cccc3nsnc23)CC1 | 2% | -6%
Cc1cc(C(=O)NCC(=O)OCC(=O)N2CCCCCC2)ccc1[N+](=O)[O-] | 14µM* | 16µM*
NCCC[C@@H](CC(=O)N[C@@H]1CCNC[C@H]1C(=O)N[C@H](CC(=O)N[C@@H](CCC(=O)O)CC(=O)O)Cc1ccccc1)NC(=O)C[C@H](Cc1ccccc1)NC(=O)[C@@H]1CCCC[C@H]1N | 2% | 10%
CCc1ccc(CNC(=O)C2COc3ccccc3C2)cc1 (configuration not stated) | -1% | -1%
COc1ccc(OC)c(CCNc2nc3cc(OC)c(OC)cc3c3nc(-c4cccnc4)nn23)c1 | 2% | 7%
Cc1cc(C)n2nc(CC(=O)NCc3ccccc3Cl)nc2n1 | 16µM* | 8%
CC1Cc2ccccc2N1S(=O)(=O)c1nnc(NC(=O)c2ccccc2Br)s1 (configuration not stated) | -1% | 7%
O=C(Oc1ccccc1)N1CCC2(CCCN(c3ccc(-c4ccccc4)cc3)C2)CC1 | 0% | 13µM*
COc1cc(OC)c(NC(=O)N2CC=C(c3c[nH]c4ccccc34)CC2)cc1Cl | -9% | 20µM*
O=C(O)c1ccc(COc2ccc3c4c(c(=O)oc3c2)CCC4)o1 | -4% | 0%
CCOC(=O)c1c(-c2ccc(OC)cc2)oc2ccc(OCc3ccccc3C)cc12 | -3% | u
Cc1ccc(C2=N/C(=C\c3c(C)nn(-c4ccccc4)c3N3CCCC3)C(=O)O2)cc1 | 1µM* | 1.6µM*
CCOCCc1nn2c(=O)cc(COC(=O)C3CCCCC3)nc2s1 | -4% | -3%
Cc1ccc(NC(=S)N(Cc2cccs2)Cc2cc3cccc(C)c3[nH]c2=O)cc1 | -3% | 16µM*
Cn1cccc1/C=C1\SC(=S)N(NC(=O)c2ccccc2Cl)C1=O | -10% | 13%
O=C(Nc1ccc2nc(-c3ccc4nc[nH]c4c3)[nH]c2c1)c1cccs1 | 13µM* | u

Screening results (PubChem)
